Values joined by “and” are separate entries in the source; they are usually repeats but may differ in a detail not shown here. Identical values can stand only once. The whole screen tested about 16,000 compounds, of which about 5,100 (32%) were called active. Not shown: some 25% with an inconclusive outcome. The list shows a part of the results. A number with no mark means an inactive call. Calls follow the shape of the dose curve; as a rule, active = well fitted curve in the direction sought with a large enough effect; inconclusive = small, poorly fitted or top-dose-only effect, or effect the other way; inactive = no such curve, though single readings can be large or run the other way.
What follows are compounds tested against Cytochrome P450 3A4 (Homo sapiens) (UniProt P08684) (assay: Cytochrome panel assay with activity outcomes). Details: recombinant CYP, pro-luciferin dealkylation, luminescence, p450-cyp3a4; series mostly up to 57.1 µM; activity, negative = inhibition: at the top concentration.
Chain of Cytochrome P450 3A4 (Homo sapiens) (P08684 whole entry, looked up): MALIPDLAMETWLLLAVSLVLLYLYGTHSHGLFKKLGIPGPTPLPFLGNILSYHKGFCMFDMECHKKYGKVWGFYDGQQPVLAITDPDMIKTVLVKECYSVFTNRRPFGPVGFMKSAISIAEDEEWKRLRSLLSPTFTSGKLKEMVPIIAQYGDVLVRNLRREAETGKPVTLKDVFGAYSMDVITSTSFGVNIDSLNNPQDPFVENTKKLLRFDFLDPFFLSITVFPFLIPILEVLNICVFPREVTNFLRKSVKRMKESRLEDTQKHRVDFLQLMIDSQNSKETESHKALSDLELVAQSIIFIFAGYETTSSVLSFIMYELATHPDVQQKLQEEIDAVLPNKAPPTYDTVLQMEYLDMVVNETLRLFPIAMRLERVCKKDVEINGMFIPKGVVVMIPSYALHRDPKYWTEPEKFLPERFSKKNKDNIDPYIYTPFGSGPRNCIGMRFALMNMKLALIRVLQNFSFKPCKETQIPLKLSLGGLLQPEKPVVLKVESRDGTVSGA
In the case of `O=C(CSc1nnc(-c2cccc(S(=O)(=O)N3CCOCC3)c2)n1C1CCCCCC1)NCc1ccccc1`, the AC50 is reported as 2.51 µM (active). In the case of `COC(=O)C/C=C\[C@@H](C)[C@@H](/C=N\O[C@@H](C)c1cn([C@H]2COC[C@H]2O)nn1)OC`, the activity, negative = inhibition is reported as -29.8% [at 11.4 µM]. With `C[N+]1(CCC[N+]2(C)C[C@H]3[C@H](C2)[C@H]2C=C[C@@H]3CC2)CCOCC1` (some centres undefined) the activity, negative = inhibition was 31.7% [at 11.4 µM]. For `Cc1ccc2nc(NC(=O)COC(=O)c3ccc(Br)o3)sc2c1`, the AC50 was 15.8 µM (active). With `COc1ccc(C(C(=O)NC2CCCCC2)N(C(=O)c2sc(C)nc2C)c2ccc(OC)cc2)cc1` (centres undefined) the AC50 was 12.6 µM (active). With `COc1ccccc1-c1nc(NCc2cnc(C)cn2)c2ccccc2n1` the AC50 was 15.8 µM (active). In the case of `CC1CC2=C(NC(=S)NC2c2ccc(F)cc2)/C(=C/c2ccc(F)cc2)C1` (centres undefined), the AC50 is reported as 5.01 µM (active). `COCCCn1c(=S)[nH]c2ncccc2c1=O` was tested, and the AC50 was “inactive”. `COc1cc(C(=O)Nc2ccc(-c3nnc(-c4ccco4)o3)cc2)cc(OC)c1OC` was tested, and the AC50 was 7.08 µM (active). For `CCOc1nc(N2CCCCC2)nc(-n2cc(-c3ccccc3)nn2)n1`, the AC50 was 15.8 µM (active). `O=[N+]([O-])c1ccc(Cl)c(-c2ccc(/C=N/c3c(-c4ccco4)nc4ccccn34)o2)c1` was tested, and the “activity, negative = inhibition” value was -6.34%. For `N#Cc1ccc(CN2CC[C@@]3(CCCN(C(=O)c4cc(C(F)(F)F)cc(C(F)(F)F)c4)C3)C2)cc1`, the AC50 was 5.01 µM (active). `Clc1cccc(Oc2cnc3ccccc3n2)c1` was tested, and the “activity, negative = inhibition” value was 25.7%. Work on `Cc1cc(-c2c(C)[nH]n(-c3ccccc3)c2=O)n(-c2ccccc2)n1` yielded an activity, negative = inhibition of -9.49% [at 11.4 µM]. In the case of `CCOCC(=O)Nc1cc(-c2cn3cccnc3n2)ccc1C`, the “activity, negative = inhibition” value is reported as 24.8%. `Cc1ccccc1-c1ccc2ncnc(N(C)C)c2c1` was tested, and the AC50 was 3.16 µM (active). For `Cn1c(C(=O)NCC2CCCO2)cc2c(=O)n3ccccc3nc21` (centres undefined), the “activity, negative = inhibition” value was 12.1%. For `CCCCCCCCCCCCCCCCCCOC[C@@H](COP(=O)([O-])OCC[N+](C)(C)C)OC`, the “activity, negative = inhibition” value was 3.29%. In the case of `Cc1n[nH]c(=S)n1/N=C/c1ccccc1OCc1ccc(Cl)cc1`, the AC50 is reported as 1.26 µM (active). With `O=[N+]([O-])c1cccnc1N1CCCCC1` the “activity, negative = inhibition” value was -1.84%. For `Cc1ccccc1-c1ccc2ncnc(-n3ccnc3)c2c1`, the AC50 was 0.501 µM (active). For `CCCCCCCC/C=C\CCCCCCCC(=O)N[C@@H](CO)Cc1ccc(O)cc1`, the AC50 was 10 µM (active). `Nc1c(OCC(=O)O)ccc2cc(S(=O)(=O)O)ccc12` showed an activity, negative = inhibition of -9.68% [at 11.4 µM]. With `O=C(Nc1ccc(S(=O)(=O)N2CCCCC2)cc1)c1ccc(CN2CCc3ccccc3C2)cc1` the “activity, negative = inhibition” value was 11.8%. In the case of `Cc1ccc(CNC(=O)C2CCC(=O)N2C2CCCCC2)cc1` (centres undefined), the AC50 is reported as 7.94 µM (active). In the case of `O=C(O)c1cc(=O)c2c(Cl)cc(Cl)cc2[nH]1`, the “activity, negative = inhibition” value is reported as -3.15%. With `COc1ccc(C2/C(=C(/O)c3ccccc3)C(=O)C(=O)N2CC(C)O)c(OC)c1` (centres undefined) the “activity, negative = inhibition” value was -11.4%. With `COC(=O)N1CCC2(CCCN(Cc3ccccc3)C2)CC1` the “activity, negative = inhibition” value was -29%. With `c1cncc(CNc2nc(-c3ccc4c(c3)OCO4)nc3ccccc23)c1` the AC50 was 0.316 µM (active). In the case of `CCOCc1cnc(C)nc1NCC(=O)c1c(C)[nH]c2ccccc12`, the “activity, negative = inhibition” value is reported as -7.96%. With `COC(=O)c1c(C)nc2ccccc2c1C(=O)O` the “activity, negative = inhibition” value was -0.306%. Compound `C[C@@H]1NC(=O)C/C=C\[C@@H](C)[C@@H]2C=C[C@H](O)[C@@H](COC(=O)[C@H](C)NC(=O)C/C=C\[C@@H](C)[C@@H]3C=C[C@H](O)[C@@H](COC1=O)O3)O2` has an activity, negative = inhibition of 6.73% [at 11.4 µM]. In the case of `CCn1c(-c2ccoc2C)n[nH]c1=S`, the “activity, negative = inhibition” value is reported as -8%. In the case of `COc1ccc(OC)c(C(=O)CN2C(=O)NC(C)(c3ccccc3)C2=O)c1` (centres undefined), the AC50 is reported as 10 µM (active). Work on `Cc1cc(NC(=O)C2CCCCC2)nc2c1c(=O)oc1ccccc12` yielded an activity, negative = inhibition of -4.81% [at 2.29 µM]. For `CO[C@@H]1COC(=O)[C@H](Cc2ccccc2)NC(=O)C/C=C\[C@@H](C)[C@H](OC)COC(=O)[C@@H](C)NC(=O)C/C=C\[C@H]1C`, the activity, negative = inhibition was -25.2% [at 11.4 µM] and -29.9% [at 11.4 µM]. For `CCc1ccc(/C=C\C(=O)N2CCc3ccccc3C2)cc1`, the “activity, negative = inhibition” value was -11.1%. For `COC(=O)c1c(-c2ccc3ccccc3c2)csc1NC(=O)Cc1ccc(OC)c(OC)c1`, the AC50 was 1.78 µM (active). In the case of `C[n+]1cc(-c2ccccc2)n2c1CCCCC2`, the “activity, negative = inhibition” value is reported as 1.83%. With `CCC/C=C(\CCC)C(NS(=O)(=O)c1ccccc1)c1ccc(C(F)(F)F)cc1` (centres undefined) the AC50 was 6.31 µM (active). `COCC(=O)N1CCC2(CCCN(Cc3cc(C(F)(F)F)cc(C(F)(F)F)c3)C2)CC1` was tested, and the AC50 was 20 µM (active). `CCCc1cc2c(cc1NC(=O)c1ccccc1C)OCO2` was tested, and the AC50 was 2.51 µM (active). For `Cc1ccc2nc(-c3ccccc3)cc(C(=O)NCCCn3ccnc3)c2c1`, the AC50 was 0.562 µM (active). `COC(=O)C/C=C\[C@@H](C)[C@@H]1C=C[C@H](OC(C)=O)[C@H](COC(C)=O)O1` gave an activity, negative = inhibition of -23.4% [at 11.4 µM]. `O=C(c1ccc(Br)cc1)c1cc([N+](=O)[O-])ccc1N1CCCCC1` was tested, and the AC50 was 3.55 µM (active). In the case of `FC(F)(F)c1ccccc1-c1cncnc1NCc1cccs1`, the AC50 is reported as 0.251 µM (active). `COc1ccc(S(=O)(=O)N(CC(=O)NCC2CCCO2)c2ccc(F)cc2)cc1OC` (centres undefined) was tested, and the AC50 was 8.91 µM (active). `N=c1sccn1CC(=O)Nc1cccc(Oc2ccccc2)c1` was tested, and the activity, negative = inhibition was -7.61% [at 11.4 µM]. In the case of `Cc1ccc(C)c(N/C(N)=N/c2nc(C)cc(C)n2)c1`, the “activity, negative = inhibition” value is reported as -18.9%. `O=C1C(Cl)=C(Nc2ccc(S(=O)(=O)Nc3ccccn3)cc2)C(=O)c2ccccc21` was tested, and the activity, negative = inhibition was -10.8% [at 11.4 µM]. With `O=C(CCCCn1c(=O)c2ccccc2n(CC(=O)NC2CCCC2)c1=O)NC1CCCC1` the AC50 was 5.01 µM (active). `CC(C)OC(=O)CC12CN(C)CC(CC(=O)OC(C)C)(CN(C)C1)C2=O` gave an activity, negative = inhibition of 15.3% [at 2.29 µM]. With `Cc1cccc(C)c1NC(=O)COc1cccc(/C=N/NC(=O)C(=O)NCc2ccccc2)c1` the “activity, negative = inhibition” value was -17.9%. `COc1ccccc1NC(=O)C1=C(C)Nc2nnnn2C1c1cccc(Br)c1` (centres undefined) was tested, and the AC50 was 2.51 µM (active). With `CCC1(c2ccccc2)C(=O)NCNC1=O` the AC50 was “inactive”. For `COc1ccc(-n2ncc3c(NCC4CCCO4)ncnc32)cc1` (centres undefined), the “activity, negative = inhibition” value was -18.3%. For `CC(C)NC(=O)N1CC2(CCN(C(=O)c3cc(C(F)(F)F)cc(C(F)(F)F)c3)CC2)C1`, the “activity, negative = inhibition” value was -10.5%. With `Cc1csc(NC(=O)CCNS(=O)(=O)c2ccc3c(c2)c(=O)n(C)c(=O)n3C)n1` the AC50 was 7.94 µM (active). Work on `CCOC(=O)N/N=C1/C[C@@H](O)[C@@H](O)[C@@H]2[C@@H]3C(=O)N(C4CCCCC4)C(=O)[C@H]3CC[C@@H]12` yielded an activity, negative = inhibition of -20.8% [at 11.4 µM]. With `Cc1cccc(Nc2ccccc2C(=O)OCC(=O)NCc2ccco2)c1C` the AC50 was 15.8 µM (active). For `CC(=O)NC1=NC(=O)C(C)S1` (centres undefined), the activity, negative = inhibition was -3.3% [at 2.29 µM]. With `CCOC(=O)CSc1nnc(NC(=O)c2cccc(S(=O)(=O)N3CCCCCC3)c2)s1` the activity, negative = inhibition was -15.1% [at 2.29 µM]. `COc1ccc(N2CCN(S(=O)(=O)c3ccc4c(c3)CCCC4)CC2)c([N+](=O)[O-])c1` was tested, and the AC50 was 4.47 µM (active). `CC1=CC(C)(C)Nc2ccc(CSc3ccccc3)cc21` was tested, and the AC50 was 3.98 µM (active). For `N#Cc1ccc(C(c2nnnn2C2CCCC2)N2CCC(Cc3ccccc3)CC2)cc1` (centres undefined), the AC50 was 4.47 µM (active). With `O=C(Nc1nccs1)c1sc2cc(Cl)ccc2c1Cl` the AC50 was 10 µM (active). In the case of `O=C(COc1ccc([N+](=O)[O-])cc1)NN=C1CCCC1`, the AC50 is reported as 25.1 µM (active). `COC(=O)c1ccc(-n2cncn2)c(F)c1` was tested, and the AC50 was 7.94 µM (active). For `Cc1cc(NS(=O)(=O)c2ccc(NC(=O)CN3C(=O)c4ccccc4C3=O)cc2)nc(C)n1`, the “activity, negative = inhibition” value was -13.1%. For `CC(=O)OC[C@@H]1O[C@@H](O/N=C2/C[C@@H](O)[C@@H](O)[C@@H]3[C@@H]4C(=O)N(Cc5ccc6c(c5)OCO6)C(=O)[C@H]4CC[C@H]23)[C@H](OC(C)=O)[C@H](OC(C)=O)[C@@H]1OC(C)=O`, the AC50 was 5.01 µM (active). `O=C1CC(c2cccs2)c2cc3c(cc2N1)OCO3` (centres undefined) was tested, and the AC50 was 7.08 µM (active). `Cc1nn(-c2ccc(Cl)cc2)c2sc(C(=O)c3c(N)n(C)c(=O)n(C)c3=O)cc12` showed an activity, negative = inhibition of 7.37% [at 2.29 µM]. With `Cc1ccc(CSc2nnc3c(n2)OC2(Nc4ccccc4-3)C(=O)Nc3ccc(F)cc32)cc1` (centres undefined) the activity, negative = inhibition was -12.4% [at 2.29 µM]. For `CCCCc1[nH]c(=O)c(C#N)c2c1CCCC2`, the “activity, negative = inhibition” value was 5.05%. In the case of `Cc1nc2cnc(N3CCOCC3)nc2n(C)c1=O`, the “activity, negative = inhibition” value is reported as -3.9%. For `Cc1sc2ncn(CC(=O)NCCCC(=O)N3CCN(c4ncccn4)CC3)c(=O)c2c1C`, the AC50 was 14.1 µM (active). In the case of `C=CCN1C(=O)CN=C1Nc1ccccc1`, the AC50 is reported as “inactive”. Compound `CC(C)(S)[C@H](N)C(=O)O` has an activity, negative = inhibition of -0.648% [at 11.4 µM]. `O=C(NC(=S)Nc1nc(-c2ccc(Br)cc2)cs1)c1cccnc1` gave an activity, negative = inhibition of -14.3% [at 2.29 µM]. With `O=C(CCN1C(=O)C2C3C=CC(C3)C2C1=O)Nc1ccc2ncccc2c1` (centres undefined) the AC50 was 2.51 µM (active). With `Clc1ccc2c(c1)C1=C(C(c3ccncc3)O2)C(c2ccc(Br)cc2)n2ncnc2N1` (centres undefined) the AC50 was 2.51 µM (active). For `Cc1nc2ccccc2nc1-c1ccc(N=[N+]([O-])c2ccc(-c3nc4ccccc4nc3C)cc2)cc1`, the activity, negative = inhibition was 3.4% [at 11.4 µM]. `COc1ccc(C(=O)OC(C)CN2CCN(C)CC2)cc1OC` (centres undefined) was tested, and the “activity, negative = inhibition” value was 3.07%. `Cc1ccc(-c2nn3c(C)nnc3c3ccccc23)cc1S(=O)(=O)NCc1ccccc1` was tested, and the “activity, negative = inhibition” value was -15.1%. With `COc1ccc2c(C)cc(N3CCOCC3)nc2c1` the “activity, negative = inhibition” value was -8.84%. `CCOC(=O)[C@]1(CC(=O)O)CCCC1=O` was tested, and the activity, negative = inhibition was -3.51% [at 11.4 µM]. For `O=C(/C=C\c1ccc(O)c(O)c1)OCCc1ccccc1`, the AC50 was 15.8 µM (active). With `COc1ccc2nc(/N=C\N(C)C)sc2c1` the “activity, negative = inhibition” value was -29.5%. `COc1cccc(Cn2c(=O)c(-c3cn(C)c4ccccc34)nc3cnc(N4CCOCC4)nc32)c1` was tested, and the “activity, negative = inhibition” value was -10.8%.

Source: PubChem BioAssay AID1851 (National Center for Advancing Translational Sciences (NCATS), 2009)
% is scaled to controls: 0 for no effect and ±100 for the full control effect.
